Drawing on article PMC7862700, “An all-to-all approach to the identification of sequence-specific readers for epigenetic DNA modifications on cytosine”, this text covers binding signal for 1 sequence.

Test in all cases: DAPPL (digital affinity profiling via proximity ligation, sequencing); 10 mM Tris-HCl pH 7.5, 50 mM NaCl, 1 mM DTT, 4% glycerol, room temperature, 30 min; GST-TFs on glutathione beads, 16-mer random dsDNA library, 0.1% formaldehyde crosslink after washing; high values mean tight binding
Conditions in all cases: protein: recombinant; tags: N-terminal GST; dsDNA, one strand shown

One experiment has as its target T1, FLI1 (Homo sapiens, UniProt Q01543 1-452).
T1 sequence: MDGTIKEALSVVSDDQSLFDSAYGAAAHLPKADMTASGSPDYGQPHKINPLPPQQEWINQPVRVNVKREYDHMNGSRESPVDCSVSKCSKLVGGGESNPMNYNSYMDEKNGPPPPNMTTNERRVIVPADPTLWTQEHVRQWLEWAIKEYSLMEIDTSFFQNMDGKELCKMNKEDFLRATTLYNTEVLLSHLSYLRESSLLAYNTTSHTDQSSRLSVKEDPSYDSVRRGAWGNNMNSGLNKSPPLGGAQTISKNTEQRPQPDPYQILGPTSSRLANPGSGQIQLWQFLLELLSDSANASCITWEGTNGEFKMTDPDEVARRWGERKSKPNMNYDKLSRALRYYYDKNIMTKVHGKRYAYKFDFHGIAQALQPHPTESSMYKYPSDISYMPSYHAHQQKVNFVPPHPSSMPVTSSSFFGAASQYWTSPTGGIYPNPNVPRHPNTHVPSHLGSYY
In outline: (§1)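 After expression in yeast as GST fusions, human transcription factors were bound to glutathione beads, DNA-barcoded and mixed with a tag-only sample. The pools were incubated with 200 nmole of a 16-mer random double-stranded DNA library in Tris/NaCl/DTT/glycerol buffer (30 min, room temperature), washed and crosslinked with 0.1% formaldehyde. Proximity ligation with BsaI/T4 ligase ran for 1 h at 37 °C, before PCR amplification and sequencing on an Illumina NextSeq500. Binding signal is a hexamer's read frequency for a factor divided by its frequency for the tag-only sample.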

In the next experiment the target is T2, ELK1 (Homo sapiens, UniProt P19419 1-428).
T2 sequence: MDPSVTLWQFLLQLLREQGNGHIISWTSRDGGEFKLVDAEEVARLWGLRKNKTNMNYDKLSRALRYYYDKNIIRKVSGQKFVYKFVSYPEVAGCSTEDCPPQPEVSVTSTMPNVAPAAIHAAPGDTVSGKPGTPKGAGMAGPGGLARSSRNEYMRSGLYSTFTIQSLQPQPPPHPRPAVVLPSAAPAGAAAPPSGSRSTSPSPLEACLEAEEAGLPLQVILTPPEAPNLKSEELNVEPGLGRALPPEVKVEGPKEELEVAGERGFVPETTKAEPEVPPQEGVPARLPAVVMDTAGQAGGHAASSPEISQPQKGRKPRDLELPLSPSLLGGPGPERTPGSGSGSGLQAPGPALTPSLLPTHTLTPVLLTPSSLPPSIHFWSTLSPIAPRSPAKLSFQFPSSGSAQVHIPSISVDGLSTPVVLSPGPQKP
In short, it runs like this: as §1

A further experiment addresses T3, GABPA (Homo sapiens, UniProt Q06546 1-454).
T3 sequence: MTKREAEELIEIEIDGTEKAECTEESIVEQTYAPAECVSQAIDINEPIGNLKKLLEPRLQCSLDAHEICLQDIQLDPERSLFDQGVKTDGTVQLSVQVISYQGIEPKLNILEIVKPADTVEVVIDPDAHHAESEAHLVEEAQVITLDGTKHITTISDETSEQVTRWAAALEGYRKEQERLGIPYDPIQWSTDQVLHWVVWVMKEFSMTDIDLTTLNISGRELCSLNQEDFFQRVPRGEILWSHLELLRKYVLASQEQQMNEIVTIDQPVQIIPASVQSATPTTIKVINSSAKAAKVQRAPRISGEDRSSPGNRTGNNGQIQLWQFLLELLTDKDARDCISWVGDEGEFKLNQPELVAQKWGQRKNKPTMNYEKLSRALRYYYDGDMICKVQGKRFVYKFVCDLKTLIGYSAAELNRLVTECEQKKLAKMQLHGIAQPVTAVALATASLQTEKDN
In outline:
as §1

For a further experiment, the target named is T4, ERG (Homo sapiens, UniProt P11308 1-479).
T4 sequence: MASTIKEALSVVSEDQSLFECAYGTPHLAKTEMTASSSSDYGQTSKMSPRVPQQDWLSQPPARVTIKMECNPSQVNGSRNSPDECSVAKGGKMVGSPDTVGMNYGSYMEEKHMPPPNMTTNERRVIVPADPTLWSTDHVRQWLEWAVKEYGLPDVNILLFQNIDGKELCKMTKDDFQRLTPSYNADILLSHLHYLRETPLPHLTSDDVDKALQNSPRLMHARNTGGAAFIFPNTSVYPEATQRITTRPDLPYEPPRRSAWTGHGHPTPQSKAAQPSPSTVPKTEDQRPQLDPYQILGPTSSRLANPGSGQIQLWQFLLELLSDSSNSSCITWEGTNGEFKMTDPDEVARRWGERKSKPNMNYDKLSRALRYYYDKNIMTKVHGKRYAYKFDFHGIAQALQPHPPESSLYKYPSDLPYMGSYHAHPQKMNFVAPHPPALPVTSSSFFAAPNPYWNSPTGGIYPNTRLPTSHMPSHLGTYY
In short, it runs like this: as §1

The target in another experiment is ELF1 (Homo sapiens, UniProt P32519 1-619). In outline: as §1
Chain of ELF1 (P32519 whole entry): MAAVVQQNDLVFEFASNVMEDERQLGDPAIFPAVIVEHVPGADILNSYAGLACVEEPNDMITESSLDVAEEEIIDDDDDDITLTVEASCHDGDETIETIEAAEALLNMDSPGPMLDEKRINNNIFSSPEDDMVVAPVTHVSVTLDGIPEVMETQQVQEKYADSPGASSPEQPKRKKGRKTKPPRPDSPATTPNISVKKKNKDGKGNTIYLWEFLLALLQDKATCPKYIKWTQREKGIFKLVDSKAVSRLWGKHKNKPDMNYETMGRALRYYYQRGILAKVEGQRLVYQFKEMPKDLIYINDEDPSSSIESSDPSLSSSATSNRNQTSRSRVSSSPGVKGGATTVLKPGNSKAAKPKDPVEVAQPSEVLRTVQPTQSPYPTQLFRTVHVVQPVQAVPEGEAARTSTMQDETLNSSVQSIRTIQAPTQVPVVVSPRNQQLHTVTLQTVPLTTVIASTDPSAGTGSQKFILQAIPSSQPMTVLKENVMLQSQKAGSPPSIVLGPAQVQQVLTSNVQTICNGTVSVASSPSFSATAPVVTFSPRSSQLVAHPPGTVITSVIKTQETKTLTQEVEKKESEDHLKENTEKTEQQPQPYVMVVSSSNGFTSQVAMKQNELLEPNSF
In another experiment the target is T5, EHF (Homo sapiens, UniProt Q9NZC4 1-300).
T5 sequence: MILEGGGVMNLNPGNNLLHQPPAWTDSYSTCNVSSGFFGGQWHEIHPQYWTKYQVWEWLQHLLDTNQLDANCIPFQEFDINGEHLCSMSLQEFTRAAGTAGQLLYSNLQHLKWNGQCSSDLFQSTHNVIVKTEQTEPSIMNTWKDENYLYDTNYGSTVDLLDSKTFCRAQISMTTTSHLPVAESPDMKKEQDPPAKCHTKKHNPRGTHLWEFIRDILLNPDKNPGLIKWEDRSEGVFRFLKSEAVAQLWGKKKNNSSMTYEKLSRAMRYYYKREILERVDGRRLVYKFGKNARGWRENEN
In outline: as §1

A further experiment deals with SPI1 (Homo sapiens, UniProt P17947 1-270). In short, it runs like this: as §1
Another experiment concerns the target SPIB (Homo sapiens, UniProt Q01892 1-262). In outline: as §1
For a further experiment, the target named is T6, ELK3 (Homo sapiens, UniProt P41970 1-407).
T6 sequence: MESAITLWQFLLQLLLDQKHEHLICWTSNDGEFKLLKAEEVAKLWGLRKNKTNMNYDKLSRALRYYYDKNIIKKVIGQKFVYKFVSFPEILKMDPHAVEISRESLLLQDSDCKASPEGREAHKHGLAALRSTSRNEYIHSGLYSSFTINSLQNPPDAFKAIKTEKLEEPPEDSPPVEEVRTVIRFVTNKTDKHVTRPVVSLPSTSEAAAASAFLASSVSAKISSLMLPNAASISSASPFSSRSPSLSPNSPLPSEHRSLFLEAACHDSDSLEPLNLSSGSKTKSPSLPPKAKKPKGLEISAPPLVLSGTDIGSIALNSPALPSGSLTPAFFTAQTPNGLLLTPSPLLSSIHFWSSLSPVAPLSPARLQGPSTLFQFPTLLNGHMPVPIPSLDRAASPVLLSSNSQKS
In short, it runs like this:
as §1

The target of a further experiment is T7, FEV (Homo sapiens, UniProt Q99581 1-238).
T7 sequence: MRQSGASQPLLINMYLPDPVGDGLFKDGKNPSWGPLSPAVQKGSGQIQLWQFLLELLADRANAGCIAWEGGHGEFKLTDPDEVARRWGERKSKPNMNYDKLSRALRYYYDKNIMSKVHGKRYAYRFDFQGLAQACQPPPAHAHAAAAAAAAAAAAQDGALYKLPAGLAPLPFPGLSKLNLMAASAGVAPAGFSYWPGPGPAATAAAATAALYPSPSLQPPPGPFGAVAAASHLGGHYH
In short, it runs like this:
as §1

Another experiment addresses ETV5 (Homo sapiens, UniProt P41161 1-510). In short, it runs like this:
as §1

In a further experiment the target is T8, SPIC (Homo sapiens, UniProt Q8N5J4 1-248).
T8 sequence: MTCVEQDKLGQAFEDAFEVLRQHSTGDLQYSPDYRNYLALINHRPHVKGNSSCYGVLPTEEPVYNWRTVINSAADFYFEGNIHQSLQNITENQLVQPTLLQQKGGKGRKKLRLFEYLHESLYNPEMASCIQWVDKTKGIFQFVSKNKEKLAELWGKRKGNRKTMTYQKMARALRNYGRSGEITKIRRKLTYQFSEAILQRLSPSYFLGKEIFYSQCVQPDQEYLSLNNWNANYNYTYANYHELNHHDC
In outline: as §1

In the next experiment the target is ELF4 (Homo sapiens, UniProt Q99607 1-663). In outline: as §1
Chain of ELF4 (Q99607 whole entry): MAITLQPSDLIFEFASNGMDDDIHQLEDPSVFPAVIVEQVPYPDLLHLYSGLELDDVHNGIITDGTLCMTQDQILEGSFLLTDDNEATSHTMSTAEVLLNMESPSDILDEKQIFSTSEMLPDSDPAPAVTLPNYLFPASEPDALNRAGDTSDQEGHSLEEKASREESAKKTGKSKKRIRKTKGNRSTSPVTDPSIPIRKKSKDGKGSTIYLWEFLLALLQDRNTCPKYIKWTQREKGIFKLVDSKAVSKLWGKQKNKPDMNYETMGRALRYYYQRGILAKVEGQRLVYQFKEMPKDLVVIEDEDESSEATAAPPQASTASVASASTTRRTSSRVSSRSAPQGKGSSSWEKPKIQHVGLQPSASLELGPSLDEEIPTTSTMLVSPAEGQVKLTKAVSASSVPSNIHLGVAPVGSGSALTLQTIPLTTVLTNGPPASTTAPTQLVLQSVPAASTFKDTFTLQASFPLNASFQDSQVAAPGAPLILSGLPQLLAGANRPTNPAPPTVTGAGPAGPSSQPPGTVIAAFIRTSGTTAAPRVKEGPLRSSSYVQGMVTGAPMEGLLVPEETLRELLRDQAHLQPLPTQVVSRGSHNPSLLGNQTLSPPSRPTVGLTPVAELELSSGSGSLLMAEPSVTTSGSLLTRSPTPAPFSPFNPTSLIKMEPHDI
The target in the next experiment is ETV1 (Homo sapiens, UniProt P50549 1-477). In short, it runs like this:
as §1

The next experiment has as its target T9, ERF (Homo sapiens, UniProt P50548 1-548).
T9 sequence: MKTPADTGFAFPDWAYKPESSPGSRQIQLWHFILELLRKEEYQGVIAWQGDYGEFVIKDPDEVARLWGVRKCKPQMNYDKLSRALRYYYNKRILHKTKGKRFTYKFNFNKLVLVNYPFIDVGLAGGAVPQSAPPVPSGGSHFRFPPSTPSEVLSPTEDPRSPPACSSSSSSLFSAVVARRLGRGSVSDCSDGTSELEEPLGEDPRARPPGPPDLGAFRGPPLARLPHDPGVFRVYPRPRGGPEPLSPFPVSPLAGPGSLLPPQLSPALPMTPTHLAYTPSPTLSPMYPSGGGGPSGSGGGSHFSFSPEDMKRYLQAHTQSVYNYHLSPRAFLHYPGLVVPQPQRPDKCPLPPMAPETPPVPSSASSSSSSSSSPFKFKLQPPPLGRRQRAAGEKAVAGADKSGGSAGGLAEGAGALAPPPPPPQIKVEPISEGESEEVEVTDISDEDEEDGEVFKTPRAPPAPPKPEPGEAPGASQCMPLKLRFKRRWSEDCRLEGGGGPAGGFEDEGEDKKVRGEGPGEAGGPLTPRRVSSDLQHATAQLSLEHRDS
In short, it runs like this: as §1

For another experiment, the target named is T10, ETV3L (Homo sapiens, UniProt Q6ZN32 1-361).
T10 sequence: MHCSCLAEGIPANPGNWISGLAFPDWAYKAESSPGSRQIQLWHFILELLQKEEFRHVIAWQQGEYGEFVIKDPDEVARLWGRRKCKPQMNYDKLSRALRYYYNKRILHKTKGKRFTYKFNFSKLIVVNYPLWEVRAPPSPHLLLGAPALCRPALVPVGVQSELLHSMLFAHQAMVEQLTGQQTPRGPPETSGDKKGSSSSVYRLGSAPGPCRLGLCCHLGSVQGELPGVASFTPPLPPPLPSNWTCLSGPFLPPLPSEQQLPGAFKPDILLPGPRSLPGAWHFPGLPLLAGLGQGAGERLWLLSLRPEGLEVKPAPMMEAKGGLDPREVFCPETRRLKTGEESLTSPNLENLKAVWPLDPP
In short, it runs like this:
as §1

The next experiment concerns the target T11, ETS2 (Homo sapiens, UniProt P15036 1-469).
T11 sequence: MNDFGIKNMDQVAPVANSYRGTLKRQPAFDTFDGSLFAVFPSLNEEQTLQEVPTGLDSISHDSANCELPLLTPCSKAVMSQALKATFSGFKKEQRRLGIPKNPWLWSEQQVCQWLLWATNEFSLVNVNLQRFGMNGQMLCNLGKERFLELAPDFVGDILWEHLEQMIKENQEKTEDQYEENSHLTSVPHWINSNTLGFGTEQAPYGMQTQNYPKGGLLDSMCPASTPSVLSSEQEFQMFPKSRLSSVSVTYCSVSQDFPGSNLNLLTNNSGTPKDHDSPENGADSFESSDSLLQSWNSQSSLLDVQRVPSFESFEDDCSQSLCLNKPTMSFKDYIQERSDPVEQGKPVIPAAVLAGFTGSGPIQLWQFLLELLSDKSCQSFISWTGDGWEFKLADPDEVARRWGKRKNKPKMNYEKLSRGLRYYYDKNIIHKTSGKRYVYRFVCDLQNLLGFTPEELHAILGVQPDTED
In outline: as §1

The target in a further experiment is T12, ELF5 (Homo sapiens, UniProt Q9UKW6-2 1-255).
T12 sequence: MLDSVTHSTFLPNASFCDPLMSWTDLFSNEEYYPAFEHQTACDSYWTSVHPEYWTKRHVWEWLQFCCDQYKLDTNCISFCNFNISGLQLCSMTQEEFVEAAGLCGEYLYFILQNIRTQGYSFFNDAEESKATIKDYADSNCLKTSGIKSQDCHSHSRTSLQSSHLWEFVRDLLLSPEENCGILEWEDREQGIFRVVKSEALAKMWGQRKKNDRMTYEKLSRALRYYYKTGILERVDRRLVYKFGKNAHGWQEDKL
In short, it runs like this:
as §1

In a further experiment the target is T13, ETV3 (Homo sapiens, UniProt P41162-2 1-143).
T13 sequence: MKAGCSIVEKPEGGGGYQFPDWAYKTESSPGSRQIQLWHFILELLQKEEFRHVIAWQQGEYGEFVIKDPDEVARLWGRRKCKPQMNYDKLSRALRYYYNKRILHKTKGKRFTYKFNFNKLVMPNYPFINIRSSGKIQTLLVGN
In short, it runs like this:
as §1

The next experiment concerns the target ETV6 (Homo sapiens, UniProt P41212 1-452). In outline: as §1

Chain of ETV5 (P41161 whole entry): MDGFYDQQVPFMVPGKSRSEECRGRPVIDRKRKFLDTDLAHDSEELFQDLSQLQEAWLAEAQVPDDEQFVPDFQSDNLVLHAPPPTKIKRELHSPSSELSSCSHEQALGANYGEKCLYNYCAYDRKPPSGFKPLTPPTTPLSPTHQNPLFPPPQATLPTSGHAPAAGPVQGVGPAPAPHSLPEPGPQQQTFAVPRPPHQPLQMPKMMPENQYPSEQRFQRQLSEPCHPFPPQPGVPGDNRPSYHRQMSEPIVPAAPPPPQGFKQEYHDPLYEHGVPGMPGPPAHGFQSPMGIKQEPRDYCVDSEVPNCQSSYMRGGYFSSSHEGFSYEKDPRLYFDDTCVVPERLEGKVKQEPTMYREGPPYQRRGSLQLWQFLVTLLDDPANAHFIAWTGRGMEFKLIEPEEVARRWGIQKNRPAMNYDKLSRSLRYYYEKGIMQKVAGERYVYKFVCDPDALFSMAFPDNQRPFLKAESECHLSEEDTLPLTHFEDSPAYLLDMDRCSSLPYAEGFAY
Chain of ETV6 (P41212 whole entry): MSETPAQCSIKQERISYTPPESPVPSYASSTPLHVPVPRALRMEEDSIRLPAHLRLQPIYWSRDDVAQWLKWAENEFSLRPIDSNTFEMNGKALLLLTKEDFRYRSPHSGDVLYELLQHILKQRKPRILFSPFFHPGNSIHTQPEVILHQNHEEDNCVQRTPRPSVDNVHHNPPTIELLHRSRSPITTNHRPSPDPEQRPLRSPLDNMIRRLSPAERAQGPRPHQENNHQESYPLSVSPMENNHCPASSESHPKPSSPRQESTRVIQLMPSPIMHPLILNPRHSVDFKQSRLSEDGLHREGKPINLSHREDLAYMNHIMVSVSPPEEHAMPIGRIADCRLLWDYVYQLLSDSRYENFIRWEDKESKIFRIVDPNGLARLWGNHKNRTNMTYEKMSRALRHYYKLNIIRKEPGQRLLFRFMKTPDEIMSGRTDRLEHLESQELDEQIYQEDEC
Chain of SPIB (Q01892 whole entry): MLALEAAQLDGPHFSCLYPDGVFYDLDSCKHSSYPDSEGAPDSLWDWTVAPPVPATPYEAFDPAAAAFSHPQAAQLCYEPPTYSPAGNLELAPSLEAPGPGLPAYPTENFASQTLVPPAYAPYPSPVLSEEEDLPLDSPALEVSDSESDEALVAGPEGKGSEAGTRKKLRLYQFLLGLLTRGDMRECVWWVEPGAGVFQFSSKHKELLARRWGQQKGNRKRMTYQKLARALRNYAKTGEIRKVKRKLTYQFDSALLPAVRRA
Chain of ETV1 (P50549 whole entry): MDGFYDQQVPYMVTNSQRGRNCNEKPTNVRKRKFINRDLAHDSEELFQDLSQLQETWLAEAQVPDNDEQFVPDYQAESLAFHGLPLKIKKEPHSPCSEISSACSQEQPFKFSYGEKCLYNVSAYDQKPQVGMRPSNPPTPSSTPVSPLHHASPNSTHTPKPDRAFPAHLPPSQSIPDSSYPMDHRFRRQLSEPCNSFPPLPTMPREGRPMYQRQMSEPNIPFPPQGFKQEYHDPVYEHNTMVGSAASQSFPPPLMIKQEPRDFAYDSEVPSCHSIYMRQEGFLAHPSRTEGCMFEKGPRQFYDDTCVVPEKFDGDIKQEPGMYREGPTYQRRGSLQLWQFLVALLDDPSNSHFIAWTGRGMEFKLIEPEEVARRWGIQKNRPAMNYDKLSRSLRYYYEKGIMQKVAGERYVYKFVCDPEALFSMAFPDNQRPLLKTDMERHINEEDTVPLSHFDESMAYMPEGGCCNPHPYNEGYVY

Regarding ACGATG, the binding signal in the experiment with FLI1 is 1.24 fold enrichment (6-mer frequency, TF over GST control); with ELK1, 1.06 fold enrichment (6-mer frequency, TF over GST control); with GABPA, 1.17 fold enrichment (6-mer frequency, TF over GST control); with ERG it was 1.13 fold enrichment (6-mer frequency, TF over GST control); with ELF1, 1.06 fold enrichment (6-mer frequency, TF over GST control); with EHF it was 1.16 fold enrichment (6-mer frequency, TF over GST control). Moreover, the binding signal with SPI1 was 1.17 fold enrichment (6-mer frequency, TF over GST control); with SPIB it was 1.18 fold enrichment (6-mer frequency, TF over GST control); with ELK3, 1.17 fold enrichment (6-mer frequency, TF over GST control); in the experiment with FEV it was 1.05 fold enrichment (6-mer frequency, TF over GST control); with ETV5 it was 1.12 fold enrichment (6-mer frequency, TF over GST control); with SPIC it was 1.03 fold enrichment (6-mer frequency, TF over GST control). For the same sequence, the binding signal is 1.12 fold enrichment (6-mer frequency, TF over GST control) in the experiment with ELF4; 1.12 fold enrichment (6-mer frequency, TF over GST control) in the experiment with ETV1; 1.09 fold enrichment (6-mer frequency, TF over GST control) with ERF; 1.14 fold enrichment (6-mer frequency, TF over GST control) in the experiment with ETV3L; 1.12 fold enrichment (6-mer frequency, TF over GST control) with ETS2; 1.01 fold enrichment (6-mer frequency, TF over GST control) with ELF5. Besides, the binding signal was 1.08 fold enrichment (6-mer frequency, TF over GST control) with ETV3 and 1.06 fold enrichment (6-mer frequency, TF over GST control) in the experiment with ETV6.
